Screening data from PubChem.
Pf growth 96h = Primary qHTS for delayed death inhibitors of the malarial parasite plastid, 96 hour incubation. P. falciparum luciferase reporter growth, 96 h. Potency, µM (top dose mostly 28.7 µM), for the others: top-dose activity change, negative = inhibition, actives largely listed as inhibitors. 320,000 tested, 6.9% active; note: potency is the fitted concentration of half-maximal effect
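96 h incubation, 37 C, 5% CO2, of luciferase-reporter P. falciparum-infected RBCs (2% hematocrit, 0.05% parasitemia final) with test compounds; endpoint luminescence.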
HCV inh = qHTS Assay for Inhibitors of Hepatitis C Virus (HCV); Potency, µM (doses to about 41.8 µM), without a hit: at the top dose activity change, negative = inhibition, most hits filed as inhibitors; 340,000 tested, 3.4% active; Huh7.5.1 HCVcc-Cre infection, luciferase reporter, 44 h; note: potency is the fitted concentration of half-maximal effect
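Compounds are dispensed onto cells plated 4 h earlier at 1,000 per well, with HCVcc-Cre virus (about 0.5 moi) added next. Following 44 h of culture, luminescent signal is measured for 15 sec after 15 min with substrate at room temperature.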
Pf growth 48h = Primary qHTS for delayed death inhibitors of the malarial parasite plastid, 48 hour incubation. P. falciparum luciferase growth in erythrocytes, 48 h. 310,000 tested, 5.9% active. Potency, µM (series often up to 28.7 µM), for the others: top-dose activity change, negative = inhibition, most hits filed as inhibitors. AID 504832, 2011; note: potency is the fitted concentration of half-maximal effect
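Parasite viability was followed by luminescence of a genomically integrated firefly luciferase. Cultures held 0.1% parasitemia at 2% hematocrit (final), incubated under 5% CO2 at 37 C.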
HCMV inh = qHTS Assay for inhibitors of the human cytomegalovirus (HCMV); HFF cells, HCMV-luciferase reporter, 72 h; active compounds read low; activity change, negative = inhibition, % at 57.5 µM; 410,000 tested, 4.5% active; in the data active = activity change below about -60%; inconclusive = no clear call, values can overlap the other calls; inactive = above about -39%
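Luciferase read-out from HCMV-luciferase-infected HFFs (MOI 1 PFU/cell) 72 h post infection at 37C; compounds added after 16 h cell attachment; activity normalized between buffer-only basal and Salinomycin (10uM) inhibitor controls.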
Starred values were filed as active, the others as inactive; ? = inconclusive; . = not tested or not shown; ! = not confirmed by another sample. Hits are enriched below; roughly 13% of the tested compounds scored in any of these assays. Unless noted, calls come from the whole dose curve; as a rule, active = well fitted inhibition curve with a large enough effect; inconclusive = small, poorly fitted or top-dose-only effect, or another doubt; inactive = no such curve, though single readings can be large or run the other way. % is set by controls: 0 for no effect and ±100 for the full control effect.

SMILES	Pf growth 96h	HCV inh	Pf growth 48h	HCMV inh
O=C(Nc1c(C(=O)N2CCN(c3ccc(F)cc3)CC2)oc2ccccc12)c1c(F)cccc1F	.	.	.	-21
COC(=O)CNC(=O)c1cc(OC)cc(OC)c1	0%	29%	8%	-12
Cc1cc(C)c(OCC(O)CNC(C)(C)C)c(C)c1 (centres undefined)	15%	?	-16%	-18
O=C(CSc1nc2c(c(=O)[nH]1)CCC2)Nc1ccccc1F	.	.	.	-4
Cc1ccc2[nH]c3c(c2c1)CCc1cn[nH]c1-3	23%	14µM*	?	17
C/C(=N/NC(=S)Nc1cccc(C)c1)c1cccc([N+](=O)[O-])c1	12%	-7%	12µM*	-25
Cc1ccc(CS/C(Nc2ccccc2C)=C(\C#N)C(=O)NCc2ccco2)c(C)c1	15%	-5%	2.3µM*	-22
COc1cc(OC)cc(-n2nnc(-c3nc(-c4ccccc4Cl)no3)c2N)c1	.	.	.	23
CC1(C)CC(N2CCN(c3ccccc3)CC2)=CC(=[N+]2CCCC2)C1	6%	?	1.7µM*	-98*
COc1ccc(-c2cc(C(=O)Nc3cc(Br)ccc3O)no2)cc1	-1%	15%	10µM*	-8
COc1cccc(C(=O)c2ccccc2C(=O)O)c1	.	.	.	-22
Cc1cc(C)cc(-n2c(SCC(=O)Nc3ccccc3F)nc3c(oc4ccccc43)c2=O)c1	.	.	.	-7
COc1ccc(C(CNC(=O)COc2ccc(F)cc2Br)N2CCCC2)cc1 (centres undefined)	-1%	?	?	-61*
COc1cc(/C=N/n2c(-c3ccc4c(c3)NC(=O)CO4)csc2=Nc2cccc(C)c2)ccc1O	4.7µM*	7.1µM*	?	-96*
Cc1ccc(-c2[nH]c(-c3ccc(C(=O)O)cc3)nc2-c2ccccc2)cc1	10µM*	-14%	-32%	?
COc1cc(/C=C\C(=O)Nc2cc(=O)n(C)c(=O)n2C)cc(OC)c1OC	?	?	5.2µM*	-26
O=C(Nc1cc(Cl)ccc1-n1cncn1)c1ccc([N+](=O)[O-])s1	?	7.9µM*	?	.
CCOc1ccc(OCC)c(S(=O)(=O)n2cc(C)nc2CC)c1	?	-9%	?	-38
CCc1nn(CC(=O)NCc2ccccc2)c(=O)c2cccn12	.	.	.	-1
Cn1ccnc1SCCNC(=O)CCc1nnc(CCc2ccccc2)o1	10µM*	1%	13%	?
CCN(CC)CCSc1nnc2c3cc(F)ccc3n(Cc3ccccc3)c2n1	5%	?	.	-22
COC(=O)c1cc2sccc2n1Cc1nc(-c2ccc(Cl)cc2)oc1C	10µM*	17%	12%	4
Cc1c(C#N)c(NC(=O)c2cccc(Cl)c2)n(Cc2ccccc2)c1C	13µM*	5%	12µM*	-27
COC(=O)c1cc(=O)nc(NN=C(C)C)s1	.	.	.	-9
CSc1ccccc1C(=O)Nc1nc2ccccc2[nH]1	71%	-12%	145%	34
SMILES	Pf growth 96h	HCV inh	Pf growth 48h	HCMV inh
CCc1ccccc1NC(=O)CC1NCCNC1=O (centres undefined)	.	.	.	3
C[C@H](CCC(=O)O)[C@H]1CC[C@H]2[C@@H]3[C@H](O)C[C@@H]4C[C@H](O)CC[C@]4(C)[C@H]3C[C@H](O)[C@]12C	12µM*!	13%	9.3µM*!	110
Cn1nnnc1SCCNCc1ccc(OCc2ccccc2)cc1	.	.	.	-1
CC(C)N1CCC(N2CCN(Cc3cnc(-c4ccccc4)s3)CC2CCO)CC1 (centres undefined)	?	?	-5%	24
CCOc1ccc(-n2c(C)cc(/C=N/Nc3nc(C)cc(=O)[nH]3)c2C)cc1	?	-23%	1.7µM*	-11
COCCn1c(SCC(=O)N2CCc3ccccc3C2)nc2cc(Cl)ccc2c1=O	9.3µM*	?	?	-4
COc1ccc(OCc2n(CC(=O)OC3CC(C)CCC3C(C)C)c3ccccc3[n+]2C)cc1 (centres undefined)	?	?	1µM*	-103*
Cc1ccc(CNC(=O)c2c(-c3ccc(F)cc3F)noc2C)o1	.	.	.	9
COc1cccc(-c2nn(-c3ccc(C)cc3)cc2C(=O)NCC(c2cccs2)N2CCOCC2)c1 (centres undefined)	?	?	3.3µM*	?
O=C(COc1ccccc1)Nc1cccc(-c2nc3ccccc3[nH]2)c1	0%	-5%	4%	28
COCCCn1c(C2CCCCC2)nc2oc3cc(OC)ccc3c(=O)c2c1=O	0.93µM*	3%	?	-36
NC(=O)c1cc(-c2ccccc2)sc1NC(=O)CN1CCCCC1	?	13µM*	-2%	-15
Cc1c(Cl)cccc1NC(=O)Cn1nnc(-c2nc(-c3ccccc3)no2)c1N	.	.	.	-11
COCCCNC(=O)CSC1=Nc2ccccc2C2=NC(c3ccccc3)C(=O)N12 (centres undefined)	?	16%	-1%	-64*
COc1cc(SC#N)ccc1N=Cc1c(C)[nH]n(-c2cccc3ccccc23)c1=O	0.74µM*	12%	9.3µM*	.
CCc1cccc(N=c2c([N+](=O)[O-])nn(-c3ccc4c(c3)OCCO4)n2O)c1	50%	10µM*	46%	-67*
COc1ccc(C2=NN(C(=O)CCC(=O)O)C(c3ccccc3OC)C2)cc1 (centres undefined)	?	24%	?	57
COc1ccc2c(c1)c1c(c(=O)n(Cc3ccccc3)c(=O)n1Cc1ccccc1)n2C	.	.	.	7
COc1ccc(C(=O)Nc2nnc(C)s2)cc1S(=O)(=O)N1CCOCC1	-7%	?	9%	12
O=C(CSc1n[nH]c(-c2ccccn2)n1)Nc1ccccc1F	10µM*	?	-11%	-20
Cc1nn2c(CN(C(=O)CN3CCOCC3)c3ccccc3)nnc2c2ccccc12	14%	-12%	-9%	-19
COC(=O)c1c(C(=O)c2ccc(Br)cc2)n(C)c2ccccc12	?	-16%	13µM*	?
COc1ccc(-c2cn3nc(N4CCCC(C(=O)Nc5ccc(C)c(C)c5)C4)sc3n2)cc1 (centres undefined)	.	.	.	0
COc1ccc(CC(=O)Nc2nc(-c3ccccc3)c(C(C)=O)s2)cc1OC	?	13µM*	?	?
Cc1cc(NS(=O)(=O)c2ccc(NC(=O)COc3cc(C)c(Br)cc3C(C)C)cc2)no1	.	.	.	-5
SMILES	Pf growth 96h	HCV inh	Pf growth 48h	HCMV inh
CC(Sc1nnnn1-c1ccc(O)cc1)C(=O)NNC(=O)c1ccc(F)cc1 (centres undefined)	-45%	7.1µM*	-24%	0
CCCS(=O)(=O)c1ncc(Cl)c(C(=O)Nc2ccc(S(=O)(=O)Nc3ncccn3)cc2)n1	?	17%	41%	-20
Cc1cc(C)c(-c2cc(C(F)(F)F)no2)c(=O)[nH]1	12µM*	8%	13%	-16
C[N+]1(C)CCC(=C(c2ccccc2)c2ccccc2)CC1	5.9µM*	-16%	4.1µM*	-2
Cc1cccc(C)c1NC(=O)C(c1ccccc1OC(F)(F)F)N1CCN(C/C=C/c2ccccc2)CC1 (centres undefined)	.	.	.	13
CC(=O)Nc1ccc(N2CCOCC2)c(S(=O)(=O)Nc2ccccc2Cl)c1	.	.	.	-11
Cc1cc(C(=O)OC(C(=O)Nc2cccc(C(F)(F)F)c2)c2ccccc2)c(C)o1 (centres undefined)	5.2µM*	?	9.3µM*	12
